Here are results for 49 compounds from PubChem BioAssay AID651658 (Broad Institute, 2012).

Structures are written as SMILES. Out of some 340,000 compounds screened, about 5,100 (1.5%) were called active.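 Rule for the calls: active = mean Tm shift, scaled 0 neutral to 100 positive control, at about 1.3% or above, every replicate too (limit read from the data); inconclusive = no clear call, values can overlap the other calls; inactive = the rest.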 For the sample, actives were picked, then their nearest neighbours and some compounds at random.

This test deals with Fibroblast growth factor 22 (Homo sapiens) (UniProt Q9HCT0). Description: FGF22 ligand-induced thermal stabilization – biophysical, thermal shift, single point, FGF22 synaptogenesis inhibitor project, primary screen (AID 651658). As to conditions: recombinant FGF22 thermal shift, SYPRO orange fluorescence; at 9.99 µM; active compounds read high; percent of sucrose octasulfate shift, DMSO zero.
Sequence of Fibroblast growth factor 22 (Homo sapiens) (Q9HCT0 whole entry, looked up): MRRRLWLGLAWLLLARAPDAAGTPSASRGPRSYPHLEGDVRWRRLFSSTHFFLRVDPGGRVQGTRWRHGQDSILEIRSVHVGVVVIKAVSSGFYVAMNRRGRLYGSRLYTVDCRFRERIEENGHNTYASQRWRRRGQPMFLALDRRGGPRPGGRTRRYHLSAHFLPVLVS
Consider `Cc1ccc(S(=O)(=O)c2nc(-c3cccs3)oc2NCc2cccnc2)cc1`, for which the activity (Tm shift, normalised) was 0.137% (inactive).
Then `COc1ccc(Cc2nc3ccc(C(=O)N4CCC(N(C)C)C4)cc3o2)cc1` (centres undefined), with -0.031% (inactive); and `C[C@H](CO)N1C[C@H](C)[C@H](CN(C)Cc2ccc(C(=O)O)cc2)OCc2cn(nn2)CCCC1=O`, with -0.002% (inactive); and `Cc1ccccc1NC(=S)NNC(=O)c1cccc(Br)c1`, with 43.6% (active).
Then `Cc1noc(C)c1NC(=O)N[C@H]1C=C[C@@H](CC(=O)Nc2ccccc2)O[C@H]1CO`, with -0.156% (inactive).
Then `COc1ccc(NC(=O)N(C)C[C@H]2Oc3cc(-c4ccncc4)ccc3S(=O)(=O)N([C@@H](C)CO)C[C@H]2C)cc1`, with -0.124% (inactive).
As to `CCCNC(=O)C[C@@H]1CC[C@H]2[C@@H](COC[C@@H](O)CN2Cc2ccccc2F)O1`, the activity (Tm shift, normalised) is 0.109% (inactive).
Then `COc1ccc(-n2nc(C(=O)NCC(=O)N3CCN(c4ccccc4OC)CC3)c3ccccc3c2=O)c(OC)c1`, with -0.112% (inactive).
Then `CCc1ccccc1NC(=O)CN1CCN(C(=O)c2cc(C3CC3)nn2-c2ccccc2)CC1`, with 44.1% (active).
For the compound `CN(C)C(=O)C[C@H]1C[C@@H]2c3cc(NC(=O)CC4CC4)ccc3O[C@@H]2[C@@H](CO)O1`, the activity (Tm shift, normalised) is -0.027% (inactive).
As for `O=C(CN(CC1CCCO1)C(=O)CNS(=O)(=O)c1ccc(Cl)cc1)NCc1ccccc1` (centres undefined), the activity (Tm shift, normalised) is -0.087% (inactive).
Then `COc1cc(OC)cc(-c2nnc(N(C)C(=O)c3ccncc3)s2)c1`, with -0.259% (inactive); and `CC(C)NC(=O)N1CC2(C1)[C@H](c1ccccc1)[C@H](CO)N2C(=O)C1CCOCC1`, with -0.068% (inactive); and `CN(C)C(=O)c1ccc(-c2ccc([C@@H]3[C@H](C#N)N(C(=O)C4CC4)[C@H]3CO)cc2)cc1`, with 0.09% (inactive).
As to `O=C(C1CCCCC1)N1[C@H](CO)[C@@H](c2ccccc2)C12CN(Cc1cccc(Cl)c1)C2`, the activity (Tm shift, normalised) was -0.133% (inactive).
Then `C[C@@H]1CN([C@H](C)CO)S(=O)(=O)c2ccc(-c3ccncc3)cc2O[C@H]1CN(C)S(=O)(=O)c1ccccc1F`, with -0.04% (inactive); and `CSc1ccc(/C=N/N2CCN(Cc3ccccc3Cl)CC2)cc1`, with 43.3% (active); and `O=C(Nc1cccc(Cl)c1)c1cc([N+](=O)[O-])ccc1N1CCN(CCO)CC1`, with 0.039% (inactive).
Then `O=C(Cc1ccncc1)NCC[C@H]1CC[C@@H](NC(=O)Nc2ccc(Cl)cc2)[C@@H](CO)O1`, with -0.005% (inactive); and `O=C(NCC1CCCO1)/C(=C/c1ccc(Cl)cc1)NC(=O)c1ccccc1` (centres undefined), with -0.33% (inactive); and `O=S(=O)(c1ccccc1)c1nc(-c2ccccc2)oc1NCCCN1CCOCC1`, with 0.296% (inactive).
Then `CCn1c(SCC(=O)N(C)C2CCS(=O)(=O)C2)nnc1-c1cccs1` (centres undefined), with 43.9% (active); and `COCC(=O)N1CC2(CN(C(=O)c3cccnc3)C2)c2c([nH]c3cc(OC)ccc23)[C@H]1CO`, with -0.173% (inactive); and `C[C@@H]1CCCCO[C@H](CN(C)S(=O)(=O)c2ccccc2)[C@@H](C)CN([C@@H](C)CO)C(=O)c2cc(NS(=O)(=O)c3ccccc3)ccc2O1`, with -0.644% (inactive).
As for `Cc1ccc2[nH]c(=O)c(CC(=O)O)c(-c3ccccc3)c2c1`, the activity (Tm shift, normalised) was -0.089% (inactive).
Then `COc1cccc(-c2ccc3c(c2)[C@H]2[C@H](CCN2C(=O)c2ccc(F)cc2)[C@@H](CO)N3)c1`, with -0.166% (inactive).
With `O=C(Nc1ccccc1F)N1C[C@@H]2[C@H](c3ccccc31)[C@@H](CO)N2C(=O)Nc1ccccc1`, the activity (Tm shift, normalised) was -0.294% (inactive).
With `O=C(NCC[C@@H]1CC[C@@H](NC(=O)c2ccccc2F)[C@H](CO)O1)c1ccc2c(c1)OCO2`, the activity (Tm shift, normalised) was -0.277% (inactive).
On to `C=CCc1ccc(OCC(O)CN2CCN(Cc3ccccc3)CC2)c(OC)c1` (centres undefined), for which the activity (Tm shift, normalised) is 43.3% (active).
Then `O=C(COC(=O)c1cc2c(s1)CCCC2)NCc1ccccc1Cl`, with 2.24% (active).
As for `COc1cc([N+](=O)[O-])ccc1NC(=O)CN1CCCC1`, the activity (Tm shift, normalised) was 1.49% (active).
`COc1ccc(S(=O)(=O)N(C)C[C@H]2OCCCC[C@H](C)Oc3ccc(NC(=O)CCC(F)(F)F)cc3C(=O)N([C@@H](C)CO)C[C@@H]2C)cc1`: the activity (Tm shift, normalised) was 0.44% (inactive).
Then `COc1ccc(CN(C)Cc2nc3cc(OC)c(OC)cc3c(=O)[nH]2)c(OC)c1`, with 43.6% (active).
As to `Cc1cc(C(=O)COC(=O)C2CC2)c(C)n1-c1ccc(F)cc1`, the activity (Tm shift, normalised) is 0.711% (inactive).
As to `C[C@@H]1CN([C@H](C)CO)C(=O)c2c(c3ccccc3n2C)-c2ccccc2CO[C@H]1CN(C)Cc1ccc(F)cc1`, the activity (Tm shift, normalised) was 0.453% (inactive).
Then `CCN(c1ccccc1)S(=O)(=O)c1ccc(N)cc1`, with -0.161% (inactive); and `COC(=O)c1cc(OCC(=O)NC2CCCc3ccccc32)cc(C(=O)OC)c1` (centres undefined), with 0.172% (inactive); and `COc1cc2c(=O)n(C)c3ccccc3c2cc1OC`, with 0.02% (inactive).
Then `COc1ccc(NC(=O)CSc2nc(SC)ns2)c(OC)c1`, with 0.019% (inactive); and `OC[C@H]1[C@H](c2ccc(-c3cccnc3)cc2)[C@H]2CN(Cc3ccccn3)CCCCN21`, with 1.51% (active).
With `N#C[C@@H]1[C@@H](c2ccccc2)[C@@H](CO)N1C(=O)c1cc(Cl)cc(Cl)c1`, the activity (Tm shift, normalised) is -0.146% (inactive).
Turning to `CCCN(C)C[C@@H]1OCCCC[C@@H](C)Oc2ccc(NS(=O)(=O)c3c(C)noc3C)cc2C(=O)N([C@H](C)CO)C[C@@H]1C`, the activity (Tm shift, normalised) is -0.518% (inactive).
Then `CO[C@@H]1CN(C)C(=O)c2cc(NS(C)(=O)=O)ccc2OC[C@@H](C)N(C(=O)C2CCC2)C[C@@H]1C`, with -0.13% (inactive); and `COC(=O)c1ccc(NC(=S)NN2CCOCC2)cc1`, with 43.4% (active); and `CNC[C@@H]1Oc2ccc(NC(=O)C3CCCCC3)cc2CC(=O)N([C@@H](C)CO)C[C@H]1C`, with 0.125% (inactive).
In the case of `C[C@H]1CCCCO[C@H](CN(C)CC2CC2)[C@@H](C)CN([C@@H](C)CO)C(=O)c2cc(NC(=O)CCC(F)(F)F)ccc2O1`, the activity (Tm shift, normalised) is 0.058% (inactive).
In the case of `COc1ccccc1-c1ccc2c(c1)O[C@H](CN(C)C(=O)c1cccnc1)[C@H](C)CN([C@@H](C)CO)S2(=O)=O`, the activity (Tm shift, normalised) was -0.096% (inactive).
Then `CCCC#Cc1ccc([C@H]2[C@H]3CN(C(=O)Nc4cccc(F)c4)CC(=O)N3[C@H]2CO)cc1`, with 0.366% (inactive); and `COc1cccc(C(=O)CC(=O)C(=O)Nc2ccc([N+](=O)[O-])cc2C)c1`, with -0.246% (inactive).
